# Assay outcomes: PubChem, National Center for Advancing Translational Sciences (NCATS)
# This is a sample that favours compounds with a hit; in the whole collection about 2.7% have one here.
# LDHA block = blocks human lactate dehydrogenase A | P00338 | purified LDHA, NADH/diaphorase-resazurin fluorescence; stronger effect = lower value | activity change, % (values are at about 110 or 230 µM) | hit rate 0.15% among 480,000 | AID 1347041; in the data active = activity change below about -30%; inconclusive = mostly about -25% to -30%;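 also: plate controls were DMSO wells for no effect and wells without enzyme for full effect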
#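 Human LDH5 at 2 nM final in Tris HCl pH 7.4 with 0.06 mM NADH and 0.2 mM pyruvate, reacted 5 minutes at room temperature. Remaining NADH coupled via diaphorase/resazurin; resorufin fluorescence read at 0 and 20 minutes, normalized to enzyme-free and DMSO wells.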
# Nrf2 ARE act = activates Nrf2 signaling; AREc32 ARE-luciferase reporter (MCF7-derived line), luminescence, 24 h; Potency, µM (highest dose often 46.1 µM), without a hit: top-dose activation, usual class: activators; hit rate 0.31% among 410,000; AID 624171; also: potency is read from the fitted curve at half-maximal effect; % of control where 0% means no effect; nearly all actives have a fitted effect of over 65% in size
#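 Reporter line AREc32 (ARE-Fluc), seeded overnight in OPTI-MEM with 5% FBS; compound pin-transferred, 24 hr at 37 deg C, 5% CO2; luminescent read-out.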
# ALOX12 inh = ALOX12 (human) lipoxygenase inhibition; P18054; purified 12hLO, xylenol orange hydroperoxide absorbance; Potency, µM (highest dose often 108 µM), for the others: at the top dose activity change, negative = inhibition, hits mostly inhibitors; hit rate 1.1% among 580,000; AID 1671190; also: potency is read from the fitted curve at half-maximal effect; % is scaled to controls: 0 for no effect and ±100 for the full control effect
# Target sequence (P18054 whole entry, looked up): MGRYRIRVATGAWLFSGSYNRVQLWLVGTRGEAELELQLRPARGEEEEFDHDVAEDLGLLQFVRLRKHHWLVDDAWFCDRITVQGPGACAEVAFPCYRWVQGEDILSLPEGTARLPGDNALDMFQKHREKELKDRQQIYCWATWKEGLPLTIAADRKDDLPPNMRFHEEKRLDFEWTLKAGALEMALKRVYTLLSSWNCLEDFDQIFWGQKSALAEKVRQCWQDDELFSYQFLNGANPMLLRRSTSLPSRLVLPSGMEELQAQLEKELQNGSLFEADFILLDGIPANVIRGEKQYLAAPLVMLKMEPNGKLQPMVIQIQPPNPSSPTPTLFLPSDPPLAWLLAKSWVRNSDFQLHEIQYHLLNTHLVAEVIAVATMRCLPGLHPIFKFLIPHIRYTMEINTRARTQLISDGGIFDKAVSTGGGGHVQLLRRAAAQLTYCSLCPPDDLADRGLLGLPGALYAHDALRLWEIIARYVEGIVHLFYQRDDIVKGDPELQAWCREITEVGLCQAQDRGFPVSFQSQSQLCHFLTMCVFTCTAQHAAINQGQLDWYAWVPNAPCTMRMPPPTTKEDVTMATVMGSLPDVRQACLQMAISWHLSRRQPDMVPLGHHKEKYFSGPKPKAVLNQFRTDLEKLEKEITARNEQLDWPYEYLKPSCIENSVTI
#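 Purified human 12hLO (150 nM final) in 25 mM Hepes, 0.01% Triton X-100, pH 7.0 was preincubated 15 min at room temperature with compound. Then 40 uM arachidonic acid was added, 30 min. Hydroperoxide was read by Fe-XO absorbance ratio 573/405 nm.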
# Nrf2 inh = inhibitors of Nrf2 signaling | AID 504444 | A549 ARE-Fluc reporter, luciferase luminescence, 18-24 h | hit rate 2.1% among 360,000 | Potency, µM (doses to about 46 µM), without a hit: at the highest dose activity change, negative = inhibition, hits mostly inhibitors; also: potency is read from the fitted curve at half-maximal effect; % is scaled to controls: 0 for no effect and ±100 for the full control effect; nearly all actives have a fitted effect of over 60% in size
#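 Two sequential reads on A549 ARE_Fluc cells exposed to compound for 18-24 h: a CellTiter-Fluor fluorescence read for viability, then a luciferase luminescence read for Nrf2/ARE activity.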
# ERG-DNA inh = blocks human ERG Ets domain binding to DNA; P11308; fluorescence polarization, His-ERG Ets domain / labelled DNA; Potency, µM (highest dose often 76.9 µM), for the others: top-dose FP activity, negative = inhibition, actives largely listed as inhibitors; hit rate 0.028% among 370,000; AID 624246; active = well fitted inhibition curve with a large enough effect in the polarisation, with a control signal flat; inconclusive = small, poorly fitted or top-dose-only effect, or effect the other way, or a change in a side signal; inactive = no such curve, though single readings can be large or run the other way; the % refers to the polarisation;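 also: polarization taken with two DNA probes labelled with fluorescein and Texas red; potency is read from the fitted curve at half-maximal effect; % of control where 0% means no effect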
#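 His-tagged ERG Ets domain (1 uM in the protein solution; 300mM KCl, 50mM Tris-HCl, 1mM EDTA, 1mM DTT, pH 7.5) received compound, then a probe mix of 5 nM fluorescein-DNA and 100nM Texas-615-DNA. Fluorescence polarization was read for both dyes.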
# A549 viability = counter-screen for Nrf2 inhibitors: cytotoxicity in A549 cells; A549 ARE-Fluc cells, CellTiter-Fluor viability, 18-24 h; Potency, µM (doses to about 46 µM), for the others: at the top dose activity change, negative = cytotoxicity, actives largely listed as inhibitors; hit rate 0.16% among 390,000; AID 504648; also: potency is read from the fitted curve at half-maximal effect; % is scaled to controls: 0 for no effect and ±100 for the full control effect
#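 A549 ARE_Fluc cells in 5% FBS OPTI-MEM were exposed to compounds in concentration-response for 18-24 h at 37 deg C. Viability was read by CellTiter-Fluor fluorescence (Ex 405/Em 525) after 30 min, before the luciferase read.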
# * = called active by the depositor; i = inactive; ? = inconclusive; nt = no result given; [ ] = another dose, or the depositor's remark. Unless noted, calls follow the shape of the dose curve; as a rule, active = well fitted curve in the direction sought with a large enough effect; inconclusive = small, poorly fitted or top-dose-only effect, or another doubt; inactive = no such curve, though single readings can be large; an effect the other way counts as inactive or inconclusive.
SMILES,LDHA block,Nrf2 ARE act,ALOX12 inh,Nrf2 inh,ERG-DNA inh,A549 viability
CC1(Br)C(Sc2ccccc2[N+](=O)[O-])=Nc2ccccc21 (stereo not given),4,0%,7.9µM*,nt,nt,nt
CCCNC(=O)/C=C/c1ccc(C(C)C)cc1,3,6%,?,21%,-3%,-2%
COc1ccccc1NC(=O)Cc1nc(CCl)cs1,2,0%[9.22 µM],40µM*,?,-1%,1%
COc1cccc(CN(CCC(=O)O)Cc2cccc(OC)c2)c1,-19,-1%,18µM*,nt,nt,nt
CC(=O)c1c(C)[nH]c(C(=O)CSc2nnc(C3CC3)o2)c1C,1,nt,4%,nt,nt,nt
CC(OC(=O)c1cccs1)C(=O)NCCc1ccccc1 (stereo not given),-11,2%,-16%,1%,6%,-3%
COc1ccccc1N1CCN([C@@H]2[C@H](O)[C@H](CO)O[C@@H]2CNC(=O)c2ccccc2)CC1,nt,nt,22µM*,nt,nt,nt
Cc1ccc(NS(=O)(=O)c2ccc(C(=O)N(C)Cc3ccccc3)cc2)cc1C,10,nt,?,nt,nt,nt
N#CC(C(=O)CSc1ccc2c(c1)OCCO2)c1nc(-c2ccccc2)cs1 (stereo not given),8,nt,10µM*,nt,nt,nt
Cc1ccccc1-c1[nH]nc2ncc(-c3cccc(F)c3)nc12,nt,nt,46%[176 µM],nt,nt,nt
CCNc1nc(-c2ccc(NC(C)=O)cc2)cs1,-18,nt,28µM*,nt,nt,nt
COC(=O)c1ccc(NC(=O)CSc2nnc3c4ccccc4n(C(C)C)c3n2)cc1,1,0%,-13%,-6%,-9%,-12%
Cn1nc(C(=O)Nc2ccnn2Cc2ccc(Cl)cc2Cl)c2ccccc2c1=O,9,nt,0%,nt,nt,nt
CCOC(=O)c1c(NC(=O)Cn2nnc(-c3ccccc3)n2)sc(CC)c1C,6,nt,13µM*,nt,nt,nt
CCCCCc1ccc(OCCC[n+]2ccccc2)c(CCCCC)c1,-1,-3%,?,13µM*,-13%,?
COc1ccc2cc3cc(C(=O)Nc4ccccc4N4CCN(C)CC4)oc3nc2c1,-6,4%,-1%,-17%,0%,-8%
COc1ccc(Nc2oc(-c3cccc(C)c3)nc2C#N)cc1,-12,nt,6%,nt,nt,nt
O=C1/C(=C/c2ccc([N+](=O)[O-])cc2)C=C(c2ccccc2)N1c1ccccc1,1,0%,-14%,10%,nt,9%
COc1ccccc1N1CCN(CC(=O)Nc2nccs2)CC1,2,-1%,20µM*,-3%,-8%,-4%
CCOC(=O)C1CCCN(Cc2ccc(OCc3ccccc3)c(OC)c2)C1 (stereo not given),-15,3%,0.56µM*,1%,-1%,-2%
S=C(NCc1ccccc1)NCc1ccco1,0,2%,0%,4%,4%,12%
CC(=O)Oc1cccc2c1C(=O)c1c(OC(C)=O)cc(C(=O)O)cc1C2=O,5,0%,-16%,?,13%,21µM*
COc1ccc(OC)c(-c2c3cc(O)c(=O)cc-3oc3cc(O)c(O)cc23)c1,1,3%,nt,-54%,i,21µM*
O=C(Cc1ccc(Cl)cc1)N1CCC2(CC1)NC(=O)N(c1ccccc1Cl)N2,nt,nt,1.4µM*,nt,nt,nt
O=C(NC(=S)NNC(=O)c1ccco1)c1ccc(Br)cc1,-4,1%,28µM*,11%,2%,2%
SMILES,LDHA block,Nrf2 ARE act,ALOX12 inh,Nrf2 inh,ERG-DNA inh,A549 viability
CC[n+]1c(C)cc(C)n1-c1ccccc1,-18,0%,40µM*,-1%,3%,-2%
Cc1ccccc1NC(=S)N1CCN(Cc2ccc3c(c2)OCO3)CC1,-2,-1%,5%,-15%,1%,-1%
COc1cc(C2SCCS2)ccc1OC(=O)c1ccc2ncsc2c1,0,nt,-7%,nt,nt,nt
CC(C)(C)c1ccc(-c2cc(C[C@H]3CNCC[C@H]3CC(=O)Nc3nccs3)no2)cc1,nt,nt,-16%,nt,nt,nt
CSc1cccc(NC(=O)C2CCCN(c3ncnc4c3nc3n4CCCCC3)C2)c1 (stereo not given),0,0%,9%,18µM*,-9%,-20%
Cc1ccc(NS(=O)(=O)c2ccc(Cl)c(C(=O)Nc3ccccc3-c3nc4ccccc4[nH]3)c2)cc1C,-5,2%,?,23µM*,-3%,-27%
Cc1ccc(S(=O)(=O)Nn2c(O)c(C=C3N=c4ccccc4=N3)sc2=S)cc1,-5,?,35µM*,-30%,1%,-28%
Clc1ccc(-c2nc3ccccn3c2Nc2ccc3c(c2)OCCO3)s1,6,9%,25µM*,?,10%,7%
Cc1ccc(/C=C/C(=O)c2ccccc(=O)c2O)cc1C,-2,17%,45µM*,21µM*,2%,?
COc1ccc(NC(=O)Cc2c(C)[nH]n(-c3nc(-c4ccc(Cl)cc4)cs3)c2=O)cc1,-2,nt,33%,nt,nt,nt
CCn1c(/C=C/c2ccccc2C)nc2ccccc2c1=O,-1,27%,-11%,5%,7%,6%
Cc1ncc(CO)c(/C=N/Nc2ccc(C(F)(F)F)cn2)c1O,3,-1%,?,10µM*,3%,?
O=C(Nc1ccc(Cl)cc1)c1ccc(CN2CCc3ccccc3C2)cc1,-3,5%,?,?,17%,-9%
O=C(/C=C/c1ccc(-c2cccc([N+](=O)[O-])c2)o1)N1CCOCC1,-3,13%,-1%,?,0%,-1%
Cc1c(CCC(=O)N2CCCCC2)c(=O)oc2cc(O)ccc12,1,nt,-29%,nt,nt,nt
CCc1ccc2c(CSc3nc4nc(C)cc(C)n4n3)cc(=O)oc2c1,3,nt,?,nt,nt,nt
C=CCC[C@H](Cc1ccc(F)cc1)C(=O)OC[C@@H](C)NC(=O)[C@@H](CC=C)CC(=O)N[C@H](CO)Cc1ccccc1,5,0%,44%,21µM*,5%,?
S=C1NCCc2ccc(Cl)cc2C1c1ccccc1Cl (stereo not given),-11,5%,32µM*,?,2%,-4%
CC1Cc2ccccc2N1C(=O)c1ccc(N2CCCCC2)c([N+](=O)[O-])c1 (stereo not given),1,0%,-24%,23µM*,4%,-13%
